Assay outcomes as filed in PubChem BioAssay.
CYP2C19 inh: human CYP2C19 inhibition; P33261; CYP2C19 Supersomes, luciferin-H EGE luminescence, 30 min; inhibition, % at 5 µM; actives 21% (n = 96,000); AID 778;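 active = CYP2C19 inhibition above a set limit at 5 µM in the primary screen, cut at about 50% in these data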;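 note: plate controls were negative control wells for no effect and 2.5 mM tranylcypromine positive control for full effect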
PTK2B oligo ant: blocks oligomerization of human Pyk2 in cells. AID 1347419. actives 0.83% (n = 99,000). Q14289. z-score (the deposit names both 25 µM and 10 µM). Q293 cells, Pyk2 FERM NanoBiT luminescence; active compounds read low;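 active = Z-score of -3 or lower, scaled per plate to the spread of control and sample wells; inactive = z-score above -3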;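 note: negative z-score means lost luminescence so less FERM oligomerization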
CYP2C19 act: increases human CYP2C19 enzyme activity; P33261; recombinant CYP2C19, luciferin-H EGE luminescence; active compounds read high; 0 = fully inhibited enzyme, 1 = untreated enzyme; activation factor at 5 µM; 96,000 tested, under 10 active; AID 1025;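 active = activation factor of at least 2 at 5 µM in the primary screen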;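 note: 0 = wells with 2.5 mM tranylcypromine and 1 = vehicle-only wells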
Cav3 T inh: inhibitors of human Cav3.2 T-type calcium channel; O95180; Cav3.2-expressing cells, Fluo-4 calcium fluorescence FDSS; active compounds read low; B-score at 10 µM; actives 4% (n = 100,000); AID 449739;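 active = single-dose well whose peak fluorescence ratio is a statistical outlier from its plate by either plate-standardised score or position-corrected B-score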
CYP2C9 activ: activators of human CYP2C9 | P11712 | recombinant CYP2C9, luciferin-H conversion, luminescence; active compounds read high; factor 1 = untreated enzyme, 0 = blocked | activation factor at 5 µM | actives 1.4% (n = 96,000) | AID 1024;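 active = activation factor of 2 or more for CYP2C9 at a 5 µM dose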;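 note: 0 = sulfaphenazole-blocked wells and 1 = vehicle-only wells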
CYP2C9 inh: inhibitors of human CYP2C9; P11712; CYP2C9 Supersomes, luciferin-H conversion, luminescence; inhibition, % at 5 µM; actives 20% (n = 96,000); AID 777;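 active = blocking of liver enzyme CYP2C9 beyond about 50% at 5 µM, limit read from the data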
Active calls of the source: *; x = not tested or not shown. Only some compounds are listed: those with a hit (about 27% of all), similar ones and a draw of the others.

SMILES	CYP2C19 inh	PTK2B oligo ant	CYP2C19 act	Cav3 T inh	CYP2C9 activ	CYP2C9 inh
Cc1ccc(C)c(S(=O)(=O)N2CCN(C(=O)c3cnccn3)CC2)c1	51*	1	0.5	0.84	0.5	51*
CCOc1ccc(NC(=O)CSc2nnc(C34CC5CC(CC(C5)C3)C4)n2C)cc1	23	-0.24	0.8	0.11	0.6	43
COCCn1cnc2c1c(=O)n(CC(=O)Nc1cc(C)on1)c(=O)n2Cc1ccccc1	19	-1.2	0.8	0.2	0.9	11
O=C(c1cc2c(=O)oc3ccccc3c2s1)N1CCOCC1	-7	0.36	1.1	0.2	1	-4
O=C(Nc1ccc(Cl)cc1Cl)c1n[nH]c(Cn2cncn2)n1	53*	0.34	0.5	0.25	0.5	51*
Cc1ccc(Nc2c3c(nc4ncnn24)CCC3)cc1	60*	0.92	0.4	0.39	0.8	19
C=CCNC(=S)Nc1ccc2nc(C)c(C)nc2c1	16	0.22	0.8	0.077	1	2
CCN(CC)S(=O)(=O)c1cccc(NC(=O)COC(=O)c2cc(C)oc2C)c1	64*	0.24	0.4	-6*	0	96*
O=C(CCCSc1nc2sc3c(c2c(=O)[nH]1)CCC3)NCCO	6	0	0.9	1.9	0.8	16
O=C(NC1(C(F)(F)F)NC(=O)N(C2CCCCC2)C1=O)c1cccs1 (stereo not drawn)	47	-0.32	0.5	0.32	0.6	43
CCOC(=O)c1[nH]c2cc3c(cc2c1NC(=O)CN1CCC2(CC1)OCCO2)OCO3	22	-0.47	0.8	0.73	1.1	-11
COc1cc(NS(=O)(=O)c2ccc(NC(=O)CSC3=NCCS3)cc2)nc(OC)n1	6	x	0.9	x	0.7	32
COc1ccc(OCc2nnc(SC(C)C(=O)Nc3nccs3)n2-c2ccccc2)cc1 (stereo not drawn)	50	-0.91	0.5	0.039	0.4	60*
CCOC(=O)c1oc2ccccc2c1NC(=O)c1cccc(OC)c1	17	-0.3	0.8	-0.29	0.7	28
NC(=O)COc1ccc(C2c3c(oc4ccccc4c3=O)C(=O)N2CC2CCCO2)cc1 (stereo not drawn)	-18	0.86	1.2	1.3	1	-4
O=c1ccc(NS(=O)(=O)c2ccccc2)cn1Cc1ccc(Cl)c(Cl)c1	98*	-0.37	0	-2.6	0.2	79*
CC1CCCC(NC(=O)c2ccc3c(=O)n(CC4CCCO4)c(=O)[nH]c3c2)C1C (stereo not drawn)	18	-0.3	0.8	0.08	1.1	-9
CC(=O)c1c(C)[nH]c(C(=O)NCCc2cccc(C)c2)c1C	38	0.3	0.6	1.3	0.7	34
Clc1cccc(-c2ccc(/C=N/n3cnnc3)o2)c1Cl	x	-0.32	x	-0.43	x	x
COc1cc(OC)cc(C(=O)N(Cc2nc(-c3cccc(C)c3)no2)C(C)C)c1	86*	-1.1	0.1	-6.7*	0.1	95*
Cn1cccc1CNC(=O)Nc1ccc(Cl)cc1	59*	-0.22	0.4	-0.92	0.8	23
CCOC(=O)CN(C(=O)CCC(=O)Nc1cc(C)on1)C(C(=O)NC1CCCC1)c1cccnc1 (stereo not drawn)	10	-0.29	0.9	0.78	0.9	6
COc1ccc(OCC(=O)OCCN2C(=O)c3ccccc3C2=O)cc1	39	0.1	0.6	0.16	0.7	29
Cc1nn(-c2ccccc2)c(C)c1C(=O)Nc1nnc(-c2ccco2)o1	-2	0.68	1	-0.33	1.2	-23
Cc1c(Cl)cccc1NC(=O)c1cc(C2CC2)on1	84*	x	0.2	-1.6	1.2	-20
SMILES	CYP2C19 inh	PTK2B oligo ant	CYP2C19 act	Cav3 T inh	CYP2C9 activ	CYP2C9 inh
CCOC(=O)C1=C(C)NC(=O)NC1C(C)C (stereo not drawn)	x	x	x	1.5	x	x
COc1ccc(C(O)c2nc3ccccc3s2)cc1 (stereo not drawn)	62*	x	0.4	x	0.6	39
Cc1cc(C(=O)CSc2nc3ccccc3o2)c(C)n1C1CC1	32	0.18	0.7	-2.8	1.1	-12
COc1ccc(-c2[nH]ncc2/C=C(\C#N)C(=O)NC2CC2)cc1	54*	-1	0.5	-2.2	0.5	52*
CCN(CC)C(=O)CSc1nc2sc3c(c2c(=O)n1-c1ccc(C)cc1)CC(C)(C)SC3	52*	-0.58	0.5	-1.3	0	96*
CCN(CC)S(=O)(=O)c1cc([N+](=O)[O-])ccc1NNC(=O)Nc1ccc(Cl)c(Cl)c1	12	-0.66	0.9	-3.7	0.3	74*
O=C(CSCc1cccc(Cl)c1)N/N=C/c1ccc(OCC(=O)N2CCCCC2)cc1	59*	-3.4*	0.4	-2.3	0.4	57*
CCC1=C(OC(=O)N(CC)CC)N2C(=O)OC(=NCCc3c[nH]c4ccccc34)[C@]2(C)[C@H]2C1=CC[C@H]1C(=O)N(CC(=O)OC)C(=O)[C@H]12	x	x	x	0.68	x	x
CC(=O)Nc1ccc(NC(=O)CSc2ccc(C)cc2)cc1	70*	2.3	0.3	-0.071	0.2	81*
COc1ccc(NC(=O)CN2CCN(c3ccccc3F)CC2)cc1	55*	1	0.4	0.45	0.3	68*
CCC1(C)Cc2c(sc3nnn(CC(=O)Nc4ccccc4C)c(=O)c23)CO1 (stereo not drawn)	84*	0.73	0.2	-0.8	0.5	50
O=C(CCN1C(=O)c2ccccc2C1=O)Nc1ccc(-c2nc3ccccc3o2)cc1	5	-0.11	1	x	0.9	15
CCCCCCC1NC(C(=O)O)CS1 (stereo not drawn)	3	-0.28	1	-0.083	1	-4
CCOC(=O)c1ccc(NC2c3ccccc3C(=O)N2c2ccc(C)cn2)cc1 (stereo not drawn)	0	x	1	-0.67	0.9	11
CCC(C(=O)Nc1cc(C)nn1-c1nc(C)cc(C)n1)c1ccccc1 (stereo not drawn)	14	-0.74	0.9	-0.51	0.7	34
NC(=O)c1c(-c2cccs2)csc1N	-9	x	1.1	-0.19	0.9	6
Cc1cc(C(=O)CSc2nnc(-c3ccncc3)n2-c2ccccc2)c(C)n1C	84*	-0.28	0.2	0.025	0.7	34
CCOC(=O)C(CCCOc1cccc(OC)c1)C(=O)OCC	90*	-0.44	0.1	-1.3	0.2	82*
N#Cc1ccc(CSc2nnc(-c3ccncc3)n2CCc2ccccc2)cc1	61*	-0.02	0.4	-0.16	0.5	54*
CC(=O)Nc1ccc(NC2=Nc3ccccc3N3C2=Nc2c(c(C)nn2-c2ccccc2)C3c2ccccc2)cc1 (stereo not drawn)	19	-2.6	0.8	-1.3	0.6	42
N/C(=N\OC(=O)c1ccccc1Cl)c1cccnc1	x	-1.2	x	0.78	x	x
O=C(NCc1nc2ccccc2[nH]1)C1=C[C@@H](c2ccccc2)C[C@@H](OCCCCO)O1	x	x	x	-1.6	x	x
CC(=O)c1ccc(NS(=O)(=O)c2ccc(CC(C)C)cc2)cc1	67*	-1.1	0.3	-2.5	0.1	86*
Cc1nc2ccc(C(C(F)(F)F)(C(F)(F)F)C(F)(F)F)cc2[nH]1	42	-1.9	0.6	0.088	0.4	63*
Cc1c(Br)cc(C(=O)NCc2ccco2)c(C)c1C	77*	-0.29	0.2	-0.89	2.7*	-168
COc1ccc(CCNc2cc(-c3ccccc3)nc3ncnn23)cc1	36	-0.78	0.6	x	0.4	56*
